Results filed as inconclusive are left out. Entries that show only a call come without a potency. Calls of active or inactive are those of the source. Calls follow the shape of the dose curve; as a rule, active = well fitted cell-killing curve with a large enough effect; inconclusive = small, poorly fitted or top-dose-only effect, or effect the other way; inactive = no such curve, though single readings can be large or run the other way.
How the values were obtained:
[1] = Quantitative High-Throughput drug screen in 47 multiple myeloma cell lines against the NCATS MIPE library collection: H1112_PLB cell viability assay (AID 1918967; also: nearly all actives have a fitted effect of over 30% in size)
Method in brief: (§1)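 qHTS of the MIPE 4.0 collection: 500 myeloma cells/well, 48 h drug exposure at 37C in 5% CO2, then CellTiter-Glo for 5 min at room temperature before luminescence reading.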

[2] = Quantitative High-Throughput drug screen in 47 multiple myeloma cell lines against the NCATS MIPE library collection: Karpas25_ECACC cell viability assay (AID 1918968; also: nearly all actives have a fitted effect of over 35% in size)
Method in brief: as §1

[3] = Quantitative High-Throughput drug screen in 47 multiple myeloma cell lines against the NCATS MIPE library collection: KMS12BM_JCRB cell viability assay (AID 1918971); also: nearly all actives have a fitted effect of over 35% in size
Method in brief: (§2)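 Myeloma cells (500 per well) were exposed to MIPE 4.0 compounds by pin transfer and incubated 48 hours at 37C, 5% CO2. Viability was read as ATP by CellTiter-Glo luminescence, normalised to DMSO (100%) and media-only (0%) wells.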

[4] = Quantitative High-Throughput drug screen in 47 multiple myeloma cell lines against the NCATS MIPE library collection: KMS20_JCRB cell viability assay (AID 1918973); also: nearly all actives have a fitted effect of over 45% in size
Method in brief: as §1

[5] = Quantitative High-Throughput drug screen in 47 multiple myeloma cell lines against the NCATS MIPE library collection: KMS12PE_JCRB cell viability assay (AID 1918972); also: nearly all actives have a fitted effect of over 30% in size
Method in brief: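 Luminescent ATP measurement with CellTiter-Glo gives viability, scaled between DMSO-only wells (100%) and media-only wells (0%). Cells, 500 per well, faced library compounds for 48 hours at 37C.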

[6] = Quantitative High-Throughput drug screen in 47 multiple myeloma cell lines against the NCATS MIPE library collection: MOLP8_DSMZ cell viability assay (AID 1918977); also: nearly all actives have a fitted effect of over 45% in size
Method in brief: (§3)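 qHTS format: cells plated (500/well), pin-dosed with MIPE 4.0 compounds, kept 48 h at 37 °C. Readout was CellTiter-Glo luminescence, median RLU.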

[7] = Quantitative High-Throughput drug screen in 47 multiple myeloma cell lines against the NCATS MIPE library collection: KMS26_JCRB cell viability assay (AID 1918975); also: nearly all actives have a fitted effect of over 45% in size
Method in brief: as §2

[8] = Quantitative High-Throughput drug screen in 47 multiple myeloma cell lines against the NCATS MIPE library collection: MMM1_PLB cell viability assay (AID 1918976); also: nearly all actives have a fitted effect of over 35% in size
Method in brief: as §3

[9] = Quantitative High-Throughput drug screen in 47 multiple myeloma cell lines against the NCATS MIPE library collection: KMS21BM_JCRB cell viability assay (AID 1918974); conditions: ATP luminescence, 48 h; viability: at 45.8 µM (top of the series) unless noted
Method in brief: as §1

[10] = Quantitative High-Throughput drug screen in 47 multiple myeloma cell lines against the NCATS MIPE library collection: KMS27_JCRB cell viability assay (AID 1918970); also: nearly all actives have a fitted effect of over 30% in size
Method in brief: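 Each line is seeded at 500 cells per well and treated with library compounds for 48 hours under 37 °C, 5% CO2. CellTiter-Glo is then added for 5 min at room temperature before median relative luminescence is recorded.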
Potency is read from the fitted curve at half-maximal effect.

Compound: O=C(CS(=O)Cc1ccco1)NCC=CCOc1cc(CN2CCCCC2)ccn1 (stereo unspecified)
- Potency [1]: inactive
- Potency [2]: 20.9 µM (active)
- Potency [3]: inactive
- Potency [4]: inactive

Compound: C=C(c1ccc(C(=O)O)cc1)c1cc2c(cc1C)C(C)(C)CCC2(C)C
- Potency [1]: inactive
- Potency [2]: 14.8 µM (active)
- Potency [5]: inactive
- Potency [6]: inactive

Compound: CCOC(=O)c1c(C)n(C)c2ccc(O)cc12
- Potency [1]: inactive
- Potency [2]: inactive
- Potency [5]: inactive
- Potency [4]: inactive
- Potency [7]: inactive
- Potency [6]: inactive

Compound: CN(C)CCc1c[nH]c2ccc(Cn3cncn3)cc12
- Potency [1]: inactive
- Potency [2]: inactive
- Potency [3]: inactive
- Potency [7]: inactive

Compound: CS(=O)(=O)OCCCCOS(C)(=O)=O
- Potency [1]: inactive
- Potency [2]: inactive
- Potency [4]: inactive
- Potency [8]: 16.6 µM (active)

Compound: Clc1ccc2c(N3CCN(CCCN4CCN(c5ccnc6cc(Cl)ccc56)CC4)CC3)ccnc2c1
- Potency [1]: inactive
- Potency [2]: inactive
- Potency [3]: inactive
- Potency [4]: inactive

Compound: COc1cc(OC)c(C(=O)CCCN2CCCC2)c(OC)c1
- Potency [1]: inactive
- Potency [2]: inactive
- Potency [5]: inactive
- Potency [9]: 18.7 µM (active)
- Potency [6]: inactive

Compound: COC(=O)C1=C(C)NC(C)=C(C(=O)OC(C)C)C1c1cccc2nonc12 (stereo unspecified)
- Potency [1]: 3.32 µM (active)
- Potency [2]: 5.26 µM (active)
- Potency [3]: 18.7 µM (active)
- Potency [4]: 20.9 µM (active)
- Potency [7]: inactive
- Potency [8]: 5.9 µM (active)

Compound: CN1C(C(=O)Nc2ccccn2)=C(O)c2sccc2S1(=O)=O
- Potency [1]: inactive
- Potency [2]: inactive
- Potency [5]: inactive
- Potency [7]: inactive
- Potency [8]: 2.35 µM (active)

Compound: CCC[C@@H]1C[C@@H](C(=O)N[C@@H]([C@H]2O[C@H](SC)[C@H](O)[C@@H](O)[C@H]2O)[C@@H](C)O)N(C)C1
- Potency [1]: inactive
- Potency [2]: inactive
- Potency [3]: 2.64 µM (active)
- Potency [5]: inactive
- Potency [7]: inactive
- Potency [6]: inactive

Compound: CC(C)[C@H](N)C(=O)OCCOCn1cnc2c(=O)[nH]c(N)nc21
- Potency [1]: inactive
- Potency [2]: inactive
- Potency [5]: 23.5 µM (active)
- Potency [7]: inactive
- Potency [8]: inactive

Compound: CCC1=C(C)CN(C(=O)NCCc2ccc(S(=O)(=O)NC(=O)NC3CCC(C)CC3)cc2)C1=O (stereo unspecified)
- Potency [1]: inactive
- Potency [2]: inactive
- Potency [5]: inactive
- Potency [4]: inactive
- Potency [9]: inactive
- Potency [7]: inactive

Compound: CC1(C)CCC(C)(C)c2cc(NC(=O)c3ccc(C(=O)O)cc3)ccc21
- Potency [1]: 10.5 µM (active)
- Potency [2]: 20.9 µM (active)
- Potency [5]: 20.9 µM (active)

Compound: CC(C)C[C@H](NC(=O)[C@H](Cc1ccccc1)NC(=O)c1cnccn1)B(O)O
- Potency [1]: 0.0132 µM (active)
- Potency [2]: 0.0074 µM (active)
- Potency [3]: 0.0148 µM (active)
- Potency [4]: 0.0148 µM (active)
- Potency [7]: 0.0148 µM (active)
- Potency [8]: 0.469 µM (active)
- Potency [6]: 0.0093 µM (active)

Compound: C[C@@H](N)C1CCC(C(=O)Nc2ccncc2)CC1 (stereo partly specified)
- Potency [1]: 14.8 µM (active)
- Potency [2]: 26.4 µM (active)
- Potency [4]: inactive
- Potency [6]: inactive

Compound: COc1cc2nc(N3CCN(C(=O)C4CCCO4)CC3)nc(N)c2cc1OC (stereo unspecified)
- Potency [1]: inactive
- Potency [2]: inactive
- Potency [5]: 16.6 µM (active)
- Potency [6]: inactive

Compound: CCCCCCCCCCCCCCCCCCCCCCO
- Potency [1]: inactive
- Potency [2]: inactive
- Potency [5]: inactive
- Potency [6]: inactive

Compound: O=P(O)(O)C(O)(Cn1ccnc1)P(=O)(O)O
- Potency [1]: inactive
- Potency [10]: inactive
- Potency [4]: inactive
- Potency [7]: inactive
- Potency [6]: inactive

Compound: COC(=O)N[C@H](C(=O)N[C@@H](Cc1ccccc1)[C@@H](O)CN(Cc1ccc(-c2ccccn2)cc1)NC(=O)[C@@H](NC(=O)OC)C(C)(C)C)C(C)(C)C
- Potency [1]: inactive
- Potency [10]: inactive
- Potency [3]: 20.9 µM (active)
- Potency [5]: inactive
- Potency [8]: 6.62 µM (active)

Compound: Cc1cccc(-c2[nH]ncc2-c2ccc3ncccc3n2)n1
- Potency [1]: inactive
- Potency [5]: inactive
- Potency [8]: inactive

Compound: Cc1cccc(C)c1OCC(=O)N[C@@H](Cc1ccccc1)[C@@H](O)C[C@H](Cc1ccccc1)NC(=O)[C@H](C(C)C)N1CCCNC1=O
- Potency [1]: 16.6 µM (active)
- Potency [5]: 6.62 µM (active)
- Potency [7]: 18.7 µM (active)
- Potency [8]: 16.6 µM (active)

Compound: CC(C)[N+]1(C)[C@@H]2CC[C@H]1CC(OC(=O)C(CO)c1ccccc1)C2 (stereo partly specified)
- Potency [1]: inactive
- Potency [10]: 14.8 µM (active)
- Potency [5]: 16.6 µM (active)
- Potency [7]: inactive
- Potency [6]: inactive

Compound: CN(C)[C@@H](CCOc1cccc2ccccc12)c1ccccc1
- Potency [1]: 18.7 µM (active)
- Potency [4]: 14.8 µM (active)
- Potency [8]: 20.9 µM (active)

Compound: Cn1c(NCCN(CCO)CCCc2ccc([N+](=O)[O-])cc2)cc(=O)n(C)c1=O
- Potency [1]: inactive
- Potency [5]: 20.9 µM (active)
- Potency [9]: 10.5 µM (active)
- Potency [7]: inactive

Compound: O=c1c(O)c(-c2cc(O)c(O)c(O)c2)oc2cc(O)cc(O)c12
- Potency [1]: inactive
- Potency [3]: 23.5 µM (active)
- Potency [4]: inactive
- Potency [8]: 18.7 µM (active)
- Potency [6]: 18.7 µM (active)

Compound: CC(C)(S)[C@@H](N)C(=O)O
- Potency [1]: inactive
- Potency [10]: inactive
- Potency [5]: inactive
- Potency [9]: inactive
- Potency [7]: inactive
- Potency [6]: inactive
